PLK1 inh = PLK1 (human) kinase inhibition. P53350. recombinant PLK1 kinase, TR-FRET peptide phosphorylation. inhibition, % at 10 µM. 0.53% of 97,000 active;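 active = inhibition of 50% or more in the single-concentration screen; inactive = inhibition below 50%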;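 note: 0% = DMSO max control and 100% = H-89 dihydrochloride min control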
CYP2C9 act = CYP2C9 (human) activation. 1.4% of 96,000 active. recombinant CYP2C9, luciferin-H conversion, luminescence; stronger effect = higher value; factor 1 = untreated enzyme, 0 = blocked. P11712. activation factor at 5 µM;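 active = activation factor of 2 or more for CYP2C9 at a 5 µM dose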;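 note: 0 = sulfaphenazole-blocked wells and 1 = vehicle-only wells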
Target sequence (P11712 whole entry, looked up): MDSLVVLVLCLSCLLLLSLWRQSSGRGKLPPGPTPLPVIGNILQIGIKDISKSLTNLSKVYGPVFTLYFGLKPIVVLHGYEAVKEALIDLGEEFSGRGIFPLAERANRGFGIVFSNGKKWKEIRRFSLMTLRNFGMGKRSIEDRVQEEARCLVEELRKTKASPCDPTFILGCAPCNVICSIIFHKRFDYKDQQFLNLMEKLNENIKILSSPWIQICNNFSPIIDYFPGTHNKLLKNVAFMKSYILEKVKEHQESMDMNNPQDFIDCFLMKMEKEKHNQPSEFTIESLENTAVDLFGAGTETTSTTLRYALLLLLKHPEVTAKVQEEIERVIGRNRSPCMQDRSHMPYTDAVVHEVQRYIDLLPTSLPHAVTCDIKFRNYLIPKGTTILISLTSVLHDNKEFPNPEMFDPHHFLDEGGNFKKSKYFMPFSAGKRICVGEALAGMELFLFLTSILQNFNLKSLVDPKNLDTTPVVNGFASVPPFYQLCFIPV
CYP2C19 inhib = blocks human cytochrome P450 2C19; inhibition, % at 5 µM; CYP2C19 Supersomes, luciferin-H EGE luminescence, 30 min; AID 778; 21% of 96,000 active;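 active = CYP2C19 inhibition above a set limit at 5 µM in the primary screen, cut at about 50% in these data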;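 note: plate controls were negative control wells for no effect and 2.5 mM tranylcypromine positive control for full effect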
CYP2C19 act = increases human CYP2C19 enzyme activity. P33261. recombinant CYP2C19, luciferin-H EGE luminescence; stronger effect = higher value; 0 = fully inhibited enzyme, 1 = untreated enzyme. activation factor at 5 µM. 96,000 tested, under 10 active. AID 1025;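 active = activation factor of at least 2 at 5 µM in the primary screen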;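 note: 0 = wells with 2.5 mM tranylcypromine and 1 = vehicle-only wells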
PLK1 PBD inh = inhibitors of human Plk1 polo box domain binding; P53350; Plk1 PBD phosphopeptide binding, fluorescence polarization; inhibition, %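 (tested at about 20 µM)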; 0.13% of 97,000 active; AID 693; in the data active = inhibition above about 34%, passing the limit was not always enough
CYP2C9 inhib = human CYP2C9 inhibition; P11712; CYP2C9 Supersomes, luciferin-H conversion, luminescence; inhibition, % at 5 µM; 20% of 96,000 active; AID 777;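 active = blocking of liver enzyme CYP2C9 beyond about 50% at 5 µM, limit read from the data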
Starred values were filed as active, the others as inactive; . = no result given. An excerpt weighted towards active compounds, which were near 28% of everything screened.

SMILES	PLK1 inh	CYP2C9 act	CYP2C19 inhib	CYP2C19 act	PLK1 PBD inh	CYP2C9 inhib
CC(C)N(Cc1nc(-c2ccccc2)no1)C(=O)Cc1ccccc1	-22.8	0.3	89.4*	0.1	3.6	70.6*
O=C(NCc1cn(-c2ccccc2)nc1-c1ccccc1)c1cc([N+](=O)[O-])cc([N+](=O)[O-])c1	-15.8	0.3	30.8	0.7	-34.8	67.4*
COc1ccc(N2CCN(C(=O)CSc3nnc(Cn4nnc5ccccc54)n3C)CC2)cc1	-7.4	0.7	15.4	0.8	31.8	33.9
OCCNc1nc(C2CC2)nc2c1nnn2Cc1ccccc1Cl	.	0.4	81.7*	0.2	.	60.4*
CC(Oc1ccc(Cl)cc1)C(=O)Nc1nccs1 (stereo not drawn)	-5.4	0.6	40.8	0.6	-6.2	37.3
COc1ccc(C)cc1NC(=O)c1cnc2sccn2c1=O	.	1.1	3.5	1	.	-9.1
CC(C)[C@H](NC(=O)Nc1ccc(Oc2ccccc2)cc1)C(=O)O	-11.2	0.7	0.4	1	0.8	28.8
Cc1nn(Cc2c(F)c(F)c(F)c(F)c2F)c(C)c1NC(=O)c1ccc(COc2cc(Cl)ccc2Cl)cc1	-12.0	0.6	6.4	0.9	-25.2	41.2
Cc1ccc(C(=O)COC(=O)CNC(=O)Cc2ccccc2)cc1[N+](=O)[O-]	-2.8	1.1	-6.1	1.1	2.5	-8.0
CSc1nc2ccccc2n1CC(=O)Nc1cc(C(F)(F)F)ccc1N1CCOCC1	-1.6	0	87.4*	0.1	-34.9	96.6*
CCN(CC)C(=O)CC(c1ccc(F)cc1)c1ccco1 (stereo not drawn)	25.3	0.7	62.1*	0.4	-18.4	31.1
Cc1nnc(OCc2nc3ccccc3n2C)c2ccccc12	-0.5	0.4	38.0	0.6	-1.0	59.0*
O=C(Nc1ncnc2c1ncn2C1OC(COC(=O)c2ccccc2)C(F)C1O)c1ccccc1 (stereo not drawn)	-11.8	0.1	79.6*	0.2	14.4	86.5*
CSc1nc(Sc2ccccc2Cl)c2ccccc2n1	-8.4	1	-6.5	1.1	-4.8	-4.8
Cc1onc(-c2c(F)cccc2Cl)c1C(=O)NCc1cccs1	-16.8	0.2	84.6*	0.2	-12.4	84.4*
O=C(COc1ncnc2ccc(Br)cc12)N1CCOCC1	-8.3	0.6	22.3	0.8	0.8	37.3
Brc1ccccc1CN1CCC(N2CCCCC2)CC1	-10.7	1.1	5.0	0.9	12.9	-6.1
COC(=O)CN1C(=O)C(O)(CC(=O)c2ccccc2)c2ccccc21 (stereo not drawn)	0.5	0.9	51.2*	0.5	3.2	12.7
Cc1cc(C(=O)Nc2c(F)cc(F)cc2Br)no1	-4.1	1.1	-0.9	1	-7.8	-8.5
Cc1cc(C)n(CC(O)COc2ccccc2C(=O)Nc2ccccc2)n1 (stereo not drawn)	-7.5	0.1	90.7*	0.1	8.0	88.3*
CCOC(=O)C1=C(N)N(c2ccccc2Oc2ccccc2)C(=O)C1	1.7	0.4	78.4*	0.2	-21.0	64.8*
CC1(C)Cc2c(C#N)c(N3CCOCC3)nc(-c3ccccc3)c2CO1	-9.6	.	.	.	15.9	.
COc1ccc(NC(=O)CCN2CCC(C)CC2)cc1	-1.5	0.9	7.7	0.9	16.5	6.7
CCN(CC)CCCN1C(=O)c2oc3ccccc3c(=O)c2C1c1cccc(OC)c1OC (stereo not drawn)	-4.8	0.7	21.2	0.8	-15.6	33.4
Cc1cc(C(=O)CSc2n[nH]c(N)n2)c(C)n1-c1cccc(F)c1	-5.4	0.5	89.7*	0.1	5.3	52.3*
SMILES	PLK1 inh	CYP2C9 act	CYP2C19 inhib	CYP2C19 act	PLK1 PBD inh	CYP2C9 inhib
Cc1cccc(C(=O)NC(=S)Nc2ccc(S(=O)(=O)N(C)c3ccccc3)cc2)c1	-4.0	0.3	30.6	0.7	-4.2	66.1*
CN(C)S(=O)(=O)c1ccc(S(=O)(=O)NC2CCOC(C)(C)C2)cc1 (stereo not drawn)	-6.7	.	.	.	31.4	.
Cc1ccc2nc(N/N=C\c3ccc([N+](=O)[O-])o3)nc(-c3ccccc3)c2c1	-12.3	0.1	72.9*	0.3	-8.5	86.8*
CC1CCCCN1C(=S)NCCc1ccccc1 (stereo not drawn)	-13.0	0.7	95.9*	0	-15.2	26.6
Cc1cc(=S)cc(C)n1CCCn1ccnc1	.	1	-8.1	1.1	.	2.2
Oc1ccc(NCc2ccccc2OCc2ccccc2F)cc1	-3.5	0.5	51.7*	0.5	-7.4	46.8
COc1ccc(N(CC(=O)O)S(C)(=O)=O)cc1OC	-9.8	1.3	-16.6	1.2	-5.0	-25.8
COc1ccc(NC(=O)CN2CCN(CC(=O)Nc3ccccc3Cl)CC2)c(OC)c1	2.7	0.3	97.7*	0	-3.4	73.7*
COC(=O)c1ccc(C)c(NS(=O)(=O)c2ccc(NC(C)=O)cc2)c1	-4.3	0	76.0*	0.2	14.8	95.8*
O=C(COc1ccc(Br)cc1)N1CCC(c2ccccc2)C1 (stereo not drawn)	-9.5	0.9	88.1*	0.1	2.5	14.3
CCn1c(C)nc2cc(C(=O)n3cc(C(=O)c4ccccc4O)cn3)ccc21	20.6	0.6	10.3	0.9	3.1	41.3
CCN1c2ccccc2-c2nc3ccccc3n2C1c1cccnc1 (stereo not drawn)	-9.0	0.3	15.3	0.8	-3.2	71.1*
CCOc1ccc(N(C(C)C(=O)NC2CCCCCC2)S(C)(=O)=O)cc1 (stereo not drawn)	-14.8	0.7	17.7	0.8	-16.3	26.7
CC(C)[C@H](NS(=O)(=O)c1ccccc1)C(=O)OCn1nnc2ccccc2c1=O	1.3	0.8	36.7	0.6	-9.1	17.9
Cc1cc(Cl)ccc1OCC(=O)Nc1ccccc1CO	-8.9	0.7	57.9*	0.4	29.5	25.4
COc1ccc(C2CC(c3ccccc3C)n3nc(N)nc3N2)cc1 (stereo not drawn)	.	0.9	57.0*	0.4	.	7.3
COc1cccc(NC(C)C(=O)N2CC(C)OC(C)C2)c1 (stereo not drawn)	-0.1	0.9	5.4	0.9	1.2	10.0
C(=N\N1CCN(Cc2cccc3ccccc23)CC1)/c1cccnc1	-6.0	1	31.3	0.7	0.9	-1.6
Cc1cc(NC(=O)c2cncc(Br)c2)no1	-3.3	1.2	2.1	1	-7.0	-21.9
COc1ccc(-c2nnc(SCc3cc(C)cc(C)c3)o2)cc1	-11.7	1.3	29.8	0.7	4.9	-33.2
O=C(/C=C/c1ccc2c(c1)OCO2)Nc1nc(-c2ccccc2)cs1	-10.2	0.3	58.9*	0.4	-8.7	74.0*
CCOCCCNC(=O)Cn1ncc2c(=O)oc3ccccc3c21	-16.8	1.1	-9.3	1.1	10.2	-9.7
O=C(O)COc1ccc(S(=O)(=O)c2ccc(OCC(=O)O)cc2)cc1	-5.7	1	4.3	1	14.1	-2.7
NS(=O)(=O)c1ccc(NCc2ccccc2OCc2ccccc2F)cc1	-12.8	0.2	39.5	0.6	28.8	75.3*
CCc1noc(N)c1C(=O)Nc1ccc(F)c(Cl)c1	-5.3	0.9	21.5	0.8	-25.6	14.1
COc1ccc(CCCC(=O)NC2CCCCC2)cc1	-4.5	1.1	35.6	0.6	-5.1	-10.2
COc1ccc(OC)c(C2=NOC(C(=O)N3CCCc4ccccc43)C2)c1 (stereo not drawn)	-3.1	2.4*	40.8	0.6	-5.6	-139.5
Cc1cc(C(=O)NNC(=S)NCC2CCCO2)cs1 (stereo not drawn)	-7.6	1.2	51.5*	0.5	18.2	-20.7
O=C(O)c1ccoc1CN1CCCCC1	-1.8	.	.	.	6.1	.
